# Rows were chosen to be rich in hits. Some 9.3% of all compounds tested hit in one or more screens of this group.
# HCMV inh: blocks human cytomegalovirus replication; HFF cells, HCMV-luciferase reporter, 72 h; stronger effect = lower value; activity change, negative = inhibition, % at 57.5 µM; 410,000 compounds, 4.5% hits; AID 1259415; in the data active = activity change below about -60%; inconclusive = no clear call, values can overlap the other calls; inactive = above about -39%
#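 HFF cells seeded 16 h at 37C, treated with compounds, infected with luciferase-reporter HCMV at MOI 1 PFU/cell; luciferase read at 72 h post infection, normalized to buffer-only and Salinomycin controls.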
# FMDV inh: antivirals against foot and mouth disease virus; 410,000 compounds, 1.2% hits; FMDV antiviral cell-based qHTS; Potency, µM (series often up to 57.9 µM), for inactives: at the highest dose activity change, negative = inhibition, hits mostly inhibitors; calls by dose curve; tested in HEK293T cells; also: read-out not given here; potency is read from the fitted curve at half-maximal effect; nearly all actives have a fitted effect of over 45% in size
# VACV mCherry inh: inhibitors of vaccinia virus infection (mCherry reporter signal); Potency, µM (doses to about 36.5 µM), for inactives: top-dose activity change, negative = inhibition, most hits filed as inhibitors; Vaccinia virus mCherry reporter infection, fluorescence; 310,000 compounds, 0.63% hits; calls by dose curve; tested in A549 cells; also: potency is read from the fitted curve at half-maximal effect; nearly all actives have a fitted effect of over 35% in size
# Sm TGR inh: inhibitors of Schistosoma mansoni thioredoxin glutathione reductase. Potency, µM (highest dose often 114 µM), without a hit: at the highest dose activity change, negative = inhibition, hits mostly inhibitors. Q962Y6. 360,000 compounds, 3% hits. purified TGR, DTNB reduction, TNB absorbance 405 nm; also: potency is read from the fitted curve at half-maximal effect; nearly all actives have a fitted effect of over 60% in size
#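 TGR 20 nM + NADPH 100 uM (dispensed conc.), cpd preinc 15 min RT; start with NADPH (500 uM addition) then DTNB (15 mM addition). Kinetic TNB absorbance, 405 nm filter. Four-parameter Hill fit across titration.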
# Vaccinia Venus: vaccinia inhibition (Venus reporter) | Vaccinia virus Venus reporter expression, fluorescence | Potency, µM (doses to about 36.5 µM), without a hit: at the top dose activity change, negative = inhibition, usual class: inhibitors | 330,000 compounds, 0.46% hits; calls by dose curve; tested in A549 cells; also: potency is read from the fitted curve at half-maximal effect; nearly all actives have a fitted effect of over 30% in size
# HCV inhibitor: blocks hepatitis C virus. Potency, µM (series often up to 41.8 µM), without a hit: at the top dose activity change, negative = inhibition, usual class: inhibitors. Huh7.5.1 HCVcc-Cre infection, luciferase reporter, 44 h. 340,000 compounds, 3.4% hits. AID 651820; also: potency is read from the fitted curve at half-maximal effect
#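 Reporter virus HCVcc-Cre (~0.5 moi) infects cells exposed to compound; seeding density 1,000 cells/well with 4 h settling beforehand. Luminescence, 15 sec read, taken 44 h post-infection following a 15 min RT substrate incubation.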
# * hit, by the source's call; i = inactive; u = inconclusive; x = no result shown; + = active, no number; [ ] = remark or other dose. Unless noted, calls follow the shape of the dose curve; as a rule, active = well fitted curve in the direction sought with a large enough effect; inconclusive = small, poorly fitted or top-dose-only effect, or another doubt; inactive = no such curve, though single readings can be large; an effect the other way counts as inactive or inconclusive. % is scaled to controls: 0 for no effect and ±100 for the full control effect.
SMILES,HCMV inh,FMDV inh,VACV mCherry inh,Sm TGR inh,Vaccinia Venus,HCV inhibitor
CCCCN(C)C(=O)c1nc2ccccn2c1CN1CCN(C/C=C/c2ccccc2)CC1,-21,u,-25%,-19%,-7%,u
CCOC(=O)C1=C(C)N(c2ccc(C)c(C)c2)C(=O)/C1=C\c1ccco1,5,-1%,x,0%,x,u
COc1cc(N)c(Cl)cc1C(=O)OCC(=O)NCC1CCCCC1,-66*,-18%,-14%,x,-16%,10µM*
CC1OC(C2CCCCC2)Cc2[nH]c(=S)[nH]c(=O)c21 (stereo unspecified),-4,-23%,38%,x,3%,x
Cc1[nH]n2c(=O)cc(-c3ccccc3Cl)nc2c1-c1ccccc1,-94*,-23%,u,-2%,-29%,x
CCn1cc2nc(SCc3cccc(C(F)(F)F)c3)n(Cc3ccc(OC)cc3)c(=O)c2n1,u,u,u,1%,-18%,x
O=C(CCCSc1nc(-c2ccco2)cc(C(F)(F)F)n1)NCC1CCCO1 (stereo unspecified),-7,24%,x,50µM*,u,u
CCOC(=O)NC(=O)C(/C=N/c1sccc1C(=O)OC)=C(\C)O,-5,u,4%,x,4%,0.56µM*
COc1ccc(CN(C(=O)CSc2nnc(-c3ccccc3C)o2)c2ccc(F)cc2)cc1,-75*,u,x,u,-10%,-6%
O=S(=O)(NCc1cn2ccsc2n1)c1cccs1,-31,7%,x,9%,-13%,2%
COc1cc2c(cc1OC)C(Cc1ccc(O)cc1)NCC2 (stereo unspecified),-79*,-23%,-15%,-5%,-7%,-3%
O=C(NCc1ccco1)C(=O)NCC1OCCN1S(=O)(=O)c1ccccc1 (stereo unspecified),3,-22%,i,-29%,-4%,-8%[8.37 µM]
COc1ccccc1/C=C/C(=O)Nc1cccc(S(=O)(=O)N2CCOCC2)c1,-14,-7%,-4%,5%,-22%,u
COCCn1c(Cc2ccccc2)nnc1SCC(=O)Nc1ccccc1,13,24%,-15%,x,-4%,2%
Cc1ccc2sc(NC(=O)CSc3nc(C)cc(C)c3C#N)nc2c1,56,55%,x,0%,x,-18%
Oc1ccc(C[C@H]2CN([C@@H](Cc3ccccc3)CN3CCCC3CN3C(=S)NC[C@@H]3Cc3ccccc3)C(=S)N2CCc2ccccc2)cc1 (stereo partly specified),6,-14%,-24%,x,-13%,x
Cn1c(=O)c2[nH]c(CCCCCCCCc3nc4ccccc4[nH]3)nc2n(C)c1=O,-91*,13µM*,u,x,-27%,u
Cc1ccc2occ(/C=N/NC(=O)c3ccc(Cl)cc3)c(=O)c2c1,-65*,-17%,-16%,-8%,-3%,-2%
O=C(CN1CCCc2ccccc21)Nc1cccc(S(=O)(=O)N2CCCC2)c1,0,1%,-12%,x,-11%,x
COc1ccc(NC(=O)/C=C/c2ccc(F)cc2)cn1,24,6%,-16%,-9%,-7%,u
CC1CCN(c2nc3c(S(=O)(=O)c4cccc(Cl)c4)nnn3c3ccsc23)CC1,-24,u,-27%,33%,-23%,x
CC(=O)OCC1OC(n2cc(F)c(=O)[nH]c2=O)C(OC(C)=O)C1OC(C)=O (stereo unspecified),-17,-3%,x,x,x,-8%
CN(c1ccccc1)c1nc(N)c([N+](=O)[O-])c(N2CCCCC2)n1,56,2%,x,6%,x,u
COCOc1ccc(-c2cc(=O)c3c(OCOC)cc(OCOC)cc3o2)cc1,x,24%,-5%,x,-5%,u
COc1ccc(NC(=O)c2cc(-c3ccccn3)nc3ccccc23)cc1S(=O)(=O)N(C)C,-11,u,-1%,0%,-13%,u
SMILES,HCMV inh,FMDV inh,VACV mCherry inh,Sm TGR inh,Vaccinia Venus,HCV inhibitor
CCOC(=O)CSc1nc(N)c(C#N)c(-c2ccc(OCC)cc2)c1C#N,9,-1%,-15%,-11%,-4%,u
Cc1ccc2c3c(cccc13)-c1ccccc1C2=O,16,71%,-24%,8%,-9%,5.6µM*
CCN(Cc1ccccc1)C(=O)c1cccc(OC2CCN(C(=O)C3CC3)CC2)c1,0,-27%,x,0%,x,u
COc1ccccc1NCCC(=O)OCC(=O)Nc1ccccc1Cl,11,-3%,u,x,-17%,11%
COc1ccc(C(=O)C2CCCN(Cc3cccn3-c3ccc(Cl)cn3)C2)c(OC)c1 (stereo unspecified),u,20µM*,-16%,0%[57.1 µM],-28%,8.9µM*
CCC(C(=O)NCCc1ccc(C)cc1)n1nc(C)c2c(C)n(-c3ccccc3)nc2c1=O (stereo unspecified),u,-9%,x,9%,x,-7%
Cc1ccc(S(=O)(=O)c2cccc(S(=O)(=O)N3CCCC3)c2)cc1S(=O)(=O)N1CCCC1,-23,-13%,x,-2%,x,16µM*
COc1ccc(-c2nn(-c3ccccc3F)cc2CNCCn2nc(C)cc2C)cc1,-73*,u,i,26%,-15%,u
Cc1cc(C(=O)CSc2nc(N)cc(=O)[nH]2)c(C)n1-c1ccc(OC(F)F)cc1,-106*,3.5µM*,u,5%,u,u
O=C(Nc1cccnc1)C1CC(=O)N(c2ccc(F)cc2)C1 (stereo unspecified),1,-15%,-4%,3%,-4%,6%
Cc1nonc1NCn1nnc2ccccc21,-30,-11%,-15%,35µM*,-18%,4%
CCOc1ccc(CNC(=O)C2CCCN(c3nn4cc(-c5ccc(F)cc5)nc4s3)C2)cc1 (stereo unspecified),+,-10%,-18%,0%,-20%,x
CCc1ccc(/C=C/C(=O)c2cc(Br)ccc(=O)c2O)cc1,-106*,-16%,x,0%,u,u
COc1cccc(-c2nn(C)c3sc(C(=O)NCc4cc(OC)ccc4OC)cc23)c1,-24,u,-27%,7%,-19%,x
CCCOc1cc(N)ccc1C(=O)OCCN(CC)CC,-21,-7%,-12%,-7%,-11%,25%
CCOC(=O)c1c(C)nc2sc(C(=O)Nc3ccc(C(C)=O)cc3)c(N)c2c1-c1ccc(OC)cc1,6,u,x,u,u,u
CCSc1nc(-c2ccccc2F)nc2c1Cc1c(CO)cnc(C)c1O2,2,-13%,-6%,45µM*,-10%,x
CC(=O)N=c1scc(-c2ccccc2)n1-c1cccc(O)c1,-92*,-11%,-23%,4%,u,u
FC(F)(F)c1nnc2c(Sc3ccccc3)nc3ccccc3n12,-101*,31%,x,u,x,u
CCN(CC)CCN(Cc1cc2cc(C)ccc2[nH]c1=O)C(=O)Nc1ccccc1OC,-18,-18%,x,-1%,-13%,15%
C=CCn1c(SCC(=O)Nc2sccc2C(N)=O)nc2sc(C)c(C)c2c1=O,u,-24%,-1%,40µM*,-13%,u
CCOC(=O)c1sc(N2C(=O)C(O)=C(C(=O)c3ccco3)C2c2ccc(C)o2)nc1C (stereo unspecified),-22,10%,-21%,7.9µM*,2%,10%
